Molecules are shown by their SMILES.

Assay type in all cases: functional
The test system of assay [1] is Plasmodium falciparum. Briefly: GSK_TCMDC: Inhibition of Plasmodium falciparum 3D7 in whole red blood cells, using parasite LDH activity as an index of growth. Test compounds present at 2uM.
Assay [2] concerns Plasmodium falciparum. Briefly: GSK_TCMDC: Inhibition of Plasmodium falciparum Dd2 in whole red blood cells, using parasite LDH activity as an index of growth. Test compounds present at 2uM.
Assay [3] deals with HepG2. Briefly: GSK_TCMDC: Percent inhibition of human HepG2 cell line. Test compounds present at 10uM.

As usually defined, the Inhibition is the share of the control response that was lost under treatment. Higher therefore signals strong suppression. As for `Cc1cc(N[C@@H](Cc2ccccc2)C(=O)NCCOc2ccccc2)nc(NCC2CCCCC2)n1.O=C(O)C(F)(F)F`, the figures for the Inhibition in assay [1], in assay [2] and in assay [3] were 100%, 75% and 30%, respectively.

Turning to `CCOc1cc[nH]c(=O)n1`, the Inhibition is 97% in assay [1], 95% in assay [2] and 0% in assay [3].

In the case of `COc1ccc(-n2nc(C(=O)NCCC3=CCCCC3)c3ccccc3c2=O)cc1`, the Inhibition came out at 94% in assay [1], 59% in assay [2] and 0% in assay [3].

As to `O=C(/C=C/c1ccc(Cl)c(Cl)c1)N1CCC(CCN2CCC(c3c[nH]c4ccncc34)CC2)CC1`, the Inhibition in assay [1] turned out to be 100%; in assay [2], 70%; in assay [3], 13%.

Consider `CC(=O)Nc1ccc(Nc2cc(C)nc(Nc3ccc(NC(C)=O)cc3)n2)cc1`, for which the Inhibition in assay [1] was 99%; in assay [2], 65%; in assay [3] it was 4%.

Consider `c1ccc2c(NCCc3c[nH]cn3)c3ccccc3nc2c1`, for which the figures for the Inhibition in assay [1], in assay [2] and in assay [3] were 91%, 0% and 20%, respectively.

Turning to `Cl.N=C(N)NN=Cc1c2ccccc2c(Cl)c2cc(Cl)ccc12`, the figures for the Inhibition in assay [1], in assay [2] and in assay [3] were 97%, 28% and 26%, respectively.

Turning to `COc1cc(Nc2ncc3c(C)nc(-c4cccc(Nc5ccc(CN6CCS(=O)(=O)CC6)cc5)c4)n3n2)cc(OC)c1OC`, the Inhibition in assay [1] was found to be 90%; in assay [2], 79%; in assay [3] it was 2%.

In the case of `COc1ccc(CCc2ccc(-c3c(C)[nH]c(C)c(Cl)c3=O)cc2)cc1OC`, the Inhibition in assay [1] stood at 99%; in assay [2], 97%; in assay [3], 0%.

With `O=C(Cc1ccc[n+]([O-])c1)Nc1cccc(-c2cccc(-c3nc4cc(C(F)(F)F)ccc4[nH]3)c2)c1`, the values for the Inhibition in assay [1], in assay [2] and in assay [3] were 92%, 99% and 41%, respectively.

As to `CN1CCc2cc(NC(=O)c3cc4ccccc4s3)cc(-c3ccccc3)c2CC1.Cl`, the results for the Inhibition in assay [1], in assay [2] and in assay [3] were 91%, 11% and 20%, respectively.

`COc1ccc(NC(=O)c2ccc(NC(=O)c3ccc(Cl)cc3)cc2)cc1N1CCN(C)CC1`: the Inhibition in assay [1] came out at 98%; in assay [2], 40%; in assay [3] it was 23%.

For the molecule `Cc1ccc(NC(=O)c2cnc(N3CCN(c4ccncc4)CC3)c(Cl)c2)cc1.O=C(O)C(F)(F)F`, the figures for the Inhibition in assay [1], in assay [2] and in assay [3] were 94%, 24% and 25%, respectively.

With `CN(C)CC(O)C(O)(c1ccccc1)c1ccc(F)cc1.Cl` (centres undefined), the figures for the Inhibition in assay [1], in assay [2] and in assay [3] were 93%, 10% and 0%, respectively.

`O=C(OCc1ccccc1)N1CCc2c([nH]c3ccccc23)C1CCC(F)(F)F` (centres undefined): the Inhibition in assay [1] was 94%; in assay [2], 81%; in assay [3], 0%.

With `CCC[C@@H]([C@@H](CC(C)C)C(=O)N[C@@H](CCCCNC(=O)c1ccccn1)C(=O)Nc1nccs1)N(O)C=O`, the values for the Inhibition in assay [1], in assay [2] and in assay [3] were 100%, 100% and 0%, respectively.

As to `Nc1ncc(-c2cccc(OCc3ccccc3)c2)cc1-c1nnc2ccc(Cl)nn12`, the figures for the Inhibition in assay [1], in assay [2] and in assay [3] were 94%, 7% and 0%, respectively.

Consider `CC(=O)Nc1nc(C(=O)Nc2ccc(-c3cccc(-c4nc5ccccc5[nH]4)c3)cc2)cs1`, for which the Inhibition in assay [1] was 99%; in assay [2], 83%; in assay [3] it was 68%.

`CCn1c(SC)nnc1C1CCCN(CC(=O)Nc2nc3ccc(OC)cc3s2)C1` (centres undefined): the Inhibition in assay [1] turned out to be 97%; in assay [2], 81%; in assay [3], 0%.

As for `O=C(O)C(F)(F)F.O=c1ccc2ccc(F)c3c2n1CC3CN1CCC(NCc2cccc(-c3ccccc3F)c2)CC1` (centres undefined), the Inhibition came out at 100% in assay [1], 6% in assay [2] and 29% in assay [3].

Consider `Cc1cccc(-c2ccc(NC(=O)C3CCN(Cc4cccc(O)c4)CC3)cc2)c1`, for which the Inhibition is reported as 92% in assay [1], 64% in assay [2] and 21% in assay [3].

Take `NCCCNc1ccc(-c2ccc(NC(=O)Nc3cc(C(F)(F)F)ccc3F)cc2)cn1.O=C(O)C(F)(F)F`: the Inhibition is on record as 100% in assay [1], 66% in assay [2] and 0% in assay [3].

Turning to `Cc1[nH]c(C)c(-c2cc3ccccc3o2)c(=O)c1Cl`, the Inhibition turned out to be 92% in assay [1], 13% in assay [2] and 1% in assay [3].

Turning to `CCCCNC(=O)[C@H](Cc1ccccc1)NC(=O)c1ccc(O)c(-c2ccc(Cl)c(Cl)c2)c1`, the Inhibition is recorded as 98% in assay [1], 97% in assay [2] and 0% in assay [3].

For the molecule `CCN(CC)CCN(Cc1ccc(-c2ccc(C(F)(F)F)cc2)cc1)C(=O)CN1C(CCc2cccc(F)c2F)=NS(=O)(=O)c2ccccc21`, the results for the Inhibition in assay [1], in assay [2] and in assay [3] were 100%, 49% and 36%, respectively.

`Cc1ccc(NC(=O)c2ccc(CN3CCCN(CC4CCCCC4)CC3)cc2)cc1F.O=C(O)C(F)(F)F`: the Inhibition in assay [1] came to 92%; in assay [2], 61%; in assay [3], 51%.

Turning to `N#Cc1ccc(-c2ccc(C(=O)NC3CCN(CCN4CCC(c5cn(CCOC6CCCCO6)c6ccccc56)CC4)CC3)cc2)cc1` (centres undefined), the values for the Inhibition in assay [1], in assay [2] and in assay [3] were 99%, 86% and 48%, respectively.

Regarding `CC[C@H](C)CNC(=O)c1ccnc(-c2ccc(CNC3Cc4ccccc4C3)cc2)c1.O=C(O)C(F)(F)F`, the Inhibition in assay [1] was determined as 100%; in assay [2] it was 87%; in assay [3], 18%.
